# Columns and labels:
# Assay in all cases: SPOT peptide array binding signal intensity (averaged, normalized) (arbitrary units (background-subtracted, floor 0; scale differs between SH3 domains)); higher = stronger binding of the SH3 domain to the peptide
# AgAbp1 = biological target: AgAbp1
# Procedure: (§1)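 GST-tagged SH3 domains from S. cerevisiae (Sc), A. gossypii (Ag), C. albicans (Ca) and S. pombe (Sp) were incubated at 10 ug/ml overnight at 4 C on cellulose SPOT membranes carrying 292 synthetic 15-mer peptides mined from the S. cerevisiae proteome (cysteines replaced by serines). Binding was detected with anti-GST antibody, HRP secondary and chemiluminescence, quantified with Genespotter, and reported as normalized spot intensities averaged over biological replicates.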
# AgBbc1 = biological target: AgBbc1
# Procedure: as §1
# AgBem1-D1 = biological target: AgBem1-D1
# Procedure: as §1
# AgBzz1-D1 = biological target: AgBzz1-D1
# Procedure: as §1
# AgBzz1-D2 = biological target: AgBzz1-D2
# Procedure: as §1
# AgCyk3 = biological target: AgCyk3
# Procedure: as §1
# AgFus1 = biological target: AgFus1
# Procedure: as §1
# AgHof1 = biological target: AgHof1
# Procedure: as §1
# AgHse1 = biological target: AgHse1
# Procedure: as §1
# AgLsb1 = biological target: AgLsb1
# Procedure: as §1
# AgLsb4 = biological target: AgLsb4
# Procedure: as §1
# AgMyo5 = biological target: AgMyo5
# Procedure: as §1
# AgNbp2 = biological target: AgNbp2
# Procedure: as §1
# AgRvs167 = biological target: AgRvs167
# Procedure: as §1
# AgSho1 = biological target: AgSho1
# Procedure: as §1
# AgSla1-D1-D2 = biological target: AgSla1-D1-D2
# Procedure: as §1
# AgSla1-D3 = biological target: AgSla1-D3
# Procedure: as §1
# CaAbp1-D1 = biological target: CaAbp1-D1
# Procedure: as §1
# CaAbp1-D2 = biological target: CaAbp1-D2
# Procedure: as §1
# CaBbc1 = biological target: CaBbc1
# Procedure: as §1
# CaBem1-D1 = biological target: CaBem1-D1
# Procedure: as §1
# CaBzz1-D1 = biological target: CaBzz1-D1
# Procedure: as §1
# CaBzz1-D2 = biological target: CaBzz1-D2
# Procedure: as §1
# CaCyk3 = biological target: CaCyk3
# Procedure: as §1
# CaFus1 = biological target: CaFus1
# Procedure: as §1
# CaHof1 = biological target: CaHof1
# Procedure: as §1
# CaHse1 = biological target: CaHse1
# Procedure: as §1
# CaLsb1 = biological target: CaLsb1
# Procedure: as §1
# CaLsb4 = biological target: CaLsb4
# Procedure: as §1
# CaMyo5 = biological target: CaMyo5
# Procedure: as §1
# CaNbp2 = biological target: CaNbp2
# Procedure: as §1
# CaRvs167 = biological target: CaRvs167
# Procedure: as §1
# CaRvs167-3 = biological target: CaRvs167-3
# Procedure: as §1
# CaSho1 = biological target: CaSho1
# Procedure: as §1
# CaSla1-D1-D2 = biological target: CaSla1-D1-D2
# Procedure: as §1
# CaSla1-D3 = biological target: CaSla1-D3
# Procedure: as §1
# ScAbp1 = biological target: ScAbp1
# Procedure: as §1
# ScBbc1 = biological target: ScBbc1
# Procedure: as §1
# ScBem1-D1 = biological target: ScBem1-D1
# Procedure: as §1
# ScBzz1-D1 = biological target: ScBzz1-D1
# Procedure: as §1
# ScBzz1-D2 = biological target: ScBzz1-D2
# Procedure: as §1
# ScCyk3 = biological target: ScCyk3
# Procedure: as §1
# ScFus1 = biological target: ScFus1
# Procedure: as §1
# ScHof1 = biological target: ScHof1
# Procedure: as §1
# ScHse1 = biological target: ScHse1
# Procedure: as §1
# ScLsb1 = biological target: ScLsb1
# Procedure: as §1
# ScLsb2 = biological target: ScLsb2
# Procedure: as §1
# ScLsb3 = biological target: ScLsb3
# Procedure: as §1
# ScLsb4 = biological target: ScLsb4
# Procedure: as §1
# ScMyo3 = biological target: ScMyo3
# Procedure: as §1
# ScMyo5 = biological target: ScMyo5
# Procedure: as §1
# ScNbp2 = biological target: ScNbp2
# Procedure: as §1
# ScPex13 = biological target: ScPex13
# Procedure: as §1
# ScRvs167 = biological target: ScRvs167
# Procedure: as §1
# ScSho1 = biological target: ScSho1
# Procedure: as §1
# ScSla1-D1-D2 = biological target: ScSla1-D1-D2
# Procedure: as §1
# ScSla1-D3 = biological target: ScSla1-D3
# Procedure: as §1
# SpAbp1-D1 = biological target: SpAbp1-D1
# Procedure: as §1
# SpBbc1 = biological target: SpBbc1
# Procedure: as §1
# SpBzz1-D1 = biological target: SpBzz1-D1
# Procedure: as §1
# SpBzz1-D2 = biological target: SpBzz1-D2
# Procedure: as §1
# SpCyk3 = biological target: SpCyk3
# Procedure: as §1
# SpHof1 = biological target: SpHof1
# Procedure: as §1
# SpHof1-2 = biological target: SpHof1-2
# Procedure: as §1
# SpHof1-3 = biological target: SpHof1-3
# Procedure: as §1
# SpHse1 = biological target: SpHse1
# Procedure: as §1
# SpLsb1 = biological target: SpLsb1
# Procedure: as §1
# SpLsb4 = biological target: SpLsb4
# Procedure: as §1
# SpMyo1 = biological target: SpMyo1
# Procedure: as §1
# SpNbp2 = biological target: SpNbp2
# Procedure: as §1
# SpPex13 = biological target: SpPex13
# Procedure: as §1
# SpRvs167 = biological target: SpRvs167
# Procedure: as §1
# SpSla1-D1-D2 = biological target: SpSla1-D1-D2
# Procedure: as §1
# SpSla1-D3 = biological target: SpSla1-D3
# Procedure: as §1
binder,measurement,setting,value
GQYRRTIVIPRRFFT,SPOT peptide array binding signal intensity,AgAbp1,24.5
same,SPOT peptide array binding signal intensity,AgBbc1,25.5
same,SPOT peptide array binding signal intensity,AgBem1-D1,52
same,SPOT peptide array binding signal intensity,AgBzz1-D1,42.5
same,SPOT peptide array binding signal intensity,AgBzz1-D2,21
same,SPOT peptide array binding signal intensity,AgCyk3,42.5
same,SPOT peptide array binding signal intensity,AgFus1,619
same,SPOT peptide array binding signal intensity,AgHof1,68
same,SPOT peptide array binding signal intensity,AgHse1,478
same,SPOT peptide array binding signal intensity,AgLsb1,10
same,SPOT peptide array binding signal intensity,AgLsb4,211
same,SPOT peptide array binding signal intensity,AgMyo5,2.25
same,SPOT peptide array binding signal intensity,AgNbp2,56.5
same,SPOT peptide array binding signal intensity,AgRvs167,14.8
same,SPOT peptide array binding signal intensity,AgSho1,255
same,SPOT peptide array binding signal intensity,AgSla1-D1-D2,763
same,SPOT peptide array binding signal intensity,AgSla1-D3,11
same,SPOT peptide array binding signal intensity,CaAbp1-D1,168
same,SPOT peptide array binding signal intensity,CaAbp1-D2,172
same,SPOT peptide array binding signal intensity,CaBbc1,128
same,SPOT peptide array binding signal intensity,CaBem1-D1,24.5
same,SPOT peptide array binding signal intensity,CaBzz1-D1,60
same,SPOT peptide array binding signal intensity,CaBzz1-D2,45
same,SPOT peptide array binding signal intensity,CaCyk3,81
same,SPOT peptide array binding signal intensity,CaFus1,2340
same,SPOT peptide array binding signal intensity,CaHof1,5
same,SPOT peptide array binding signal intensity,CaHse1,45.8
same,SPOT peptide array binding signal intensity,CaLsb1,7
same,SPOT peptide array binding signal intensity,CaLsb4,94.5
same,SPOT peptide array binding signal intensity,CaMyo5,46.5
same,SPOT peptide array binding signal intensity,CaNbp2,564
same,SPOT peptide array binding signal intensity,CaRvs167,191
same,SPOT peptide array binding signal intensity,CaRvs167-3,1390
same,SPOT peptide array binding signal intensity,CaSho1,1460
same,SPOT peptide array binding signal intensity,CaSla1-D1-D2,60
same,SPOT peptide array binding signal intensity,CaSla1-D3,89.8
same,SPOT peptide array binding signal intensity,ScAbp1,71
same,SPOT peptide array binding signal intensity,ScBbc1,2.5
same,SPOT peptide array binding signal intensity,ScBem1-D1,9
same,SPOT peptide array binding signal intensity,ScBzz1-D1,17.5
same,SPOT peptide array binding signal intensity,ScBzz1-D2,78
same,SPOT peptide array binding signal intensity,ScCyk3,108
same,SPOT peptide array binding signal intensity,ScFus1,898
same,SPOT peptide array binding signal intensity,ScHof1,4.75
same,SPOT peptide array binding signal intensity,ScHse1,995
same,SPOT peptide array binding signal intensity,ScLsb1,10.2
same,SPOT peptide array binding signal intensity,ScLsb2,29
same,SPOT peptide array binding signal intensity,ScLsb3,210
same,SPOT peptide array binding signal intensity,ScLsb4,33
same,SPOT peptide array binding signal intensity,ScMyo3,12.5
same,SPOT peptide array binding signal intensity,ScMyo5,10
same,SPOT peptide array binding signal intensity,ScNbp2,346
same,SPOT peptide array binding signal intensity,ScPex13,15.2
same,SPOT peptide array binding signal intensity,ScRvs167,69.3
same,SPOT peptide array binding signal intensity,ScSho1,1020
same,SPOT peptide array binding signal intensity,ScSla1-D1-D2,205
same,SPOT peptide array binding signal intensity,ScSla1-D3,54.5
same,SPOT peptide array binding signal intensity,SpAbp1-D1,242
same,SPOT peptide array binding signal intensity,SpBbc1,12.5
same,SPOT peptide array binding signal intensity,SpBzz1-D1,107
same,SPOT peptide array binding signal intensity,SpBzz1-D2,4.5
same,SPOT peptide array binding signal intensity,SpCyk3,21
same,SPOT peptide array binding signal intensity,SpHof1,186
same,SPOT peptide array binding signal intensity,SpHof1-2,50
same,SPOT peptide array binding signal intensity,SpHof1-3,321
same,SPOT peptide array binding signal intensity,SpHse1,573
same,SPOT peptide array binding signal intensity,SpLsb1,5
same,SPOT peptide array binding signal intensity,SpLsb4,131
same,SPOT peptide array binding signal intensity,SpMyo1,4.75
same,SPOT peptide array binding signal intensity,SpNbp2,287
same,SPOT peptide array binding signal intensity,SpPex13,79.5
same,SPOT peptide array binding signal intensity,SpRvs167,43
same,SPOT peptide array binding signal intensity,SpSla1-D1-D2,6
same,SPOT peptide array binding signal intensity,SpSla1-D3,47

# From the supplement of paper PMC4466140
